FBW7 activator: human FBW7 E3 ligase activation, primary screen | 650,000 tested, 0.13% active | AlphaScreen FBW7–phospho-cyclin E peptide binding, activator screen | normalized activity (activation), % at 26.1 µM; in the data active = normalized activity above about 1.9%;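 note: purified mutant Fbw7 with reduced substrate affinity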
TEAD-YAP inh: TEAD-YAP interaction inhibition | HEK-TIYL cells, TEAD-Gal4/YAP UAS-luciferase luminescence | inhibition, % at 9.12 µM | 640,000 tested, 1.4% active | AID 1259422; in the data active = inhibition above about 32%
GPR151 ag: activates the human receptor GPR151; activation, % at 11.2 µM; Q8TDV0; PathHunter beta-arrestin GPR151 cells, luminescence; 650,000 tested, 1% active; in the data active = activation above about 4.9%
Target sequence (Q8TDV0 whole entry, looked up): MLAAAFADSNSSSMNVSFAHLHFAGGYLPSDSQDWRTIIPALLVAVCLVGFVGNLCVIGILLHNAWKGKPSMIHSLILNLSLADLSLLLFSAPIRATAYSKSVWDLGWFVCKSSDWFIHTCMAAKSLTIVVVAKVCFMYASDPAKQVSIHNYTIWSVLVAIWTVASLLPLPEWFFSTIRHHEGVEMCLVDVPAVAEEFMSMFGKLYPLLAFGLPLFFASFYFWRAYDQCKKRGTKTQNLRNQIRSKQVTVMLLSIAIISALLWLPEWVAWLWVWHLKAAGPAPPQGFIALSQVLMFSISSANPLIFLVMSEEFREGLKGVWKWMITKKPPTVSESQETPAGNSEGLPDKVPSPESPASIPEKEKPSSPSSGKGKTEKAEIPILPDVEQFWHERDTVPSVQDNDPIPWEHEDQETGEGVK
MITF primary: human MITF inhibition, primary screen; O75030; AlphaScreen MITF homodimerization, bead proximity signal; inhibition, % at 2.6 µM; 650,000 tested, 0.91% active; in the data active = inhibition above about 50%
GPR151 confirm: human GPR151 activation, confirmation screen. shares compounds with GPR151 ag. GPR151 PathHunter beta-arrestin cells, luminescence, 90 min; % of EA-reagent control over plate median. activation, % at 11.2 µM. 6,700 tested, under 10 active. AID 1508609;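 active = mean percent activation across replicates above the confirmation screen cutoff of 4.91%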
GPR119 counter: counter-screen for GPR151 activators: effect on human GPR119; AID 1508611; GPR119 PathHunter beta-arrestin cells, luminescence, 90 min; 0 = compound-well median, 100 = enzyme-acceptor control; 6,700 tested, 0.3% active; shares compounds with GPR151 ag; activation, % at 11.2 µM;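 active = mean percent activation in the counterscreen above 29.09%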;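 note: counterscreen on off-target GPR119 to flag nonselective hits from the GPR151 activator screen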
Each line names hits and unclear results; the compound was inactive in the other large screens (follow-up assays come after a bar, where shown). A selection: hits, their analogues and other compounds. The true share with any hit is near 3.5%.

Cc1ccc(NS(=O)(=O)Cc2ccccc2Cl)cc1	none
O=C1C(CCCNC(=S)NC2CCCCC2)NC(=S)N1C1CCCCC1 (stereo not given)	GPR151 ag 9.8 | GPR151 confirm inactive | GPR119 counter inactive
O=C1N[C@@H](Cc2ccc(Cl)cc2)C(=O)N2CCN(C(=O)c3cc(Cl)cc(Cl)c3)C[C@H]12	GPR151 ag 15.5 | GPR151 confirm inactive | GPR119 counter inactive
O=[N+]([O-])/C(CN1CCOCC1)=N\Nc1ccc([N+](=O)[O-])cc1	none
Oc1[nH]c2ccccc2c1N=NC(=S)NCCCN1CCOCC1	none
COCCOC(=O)c1c(NC(=O)CNCc2ccc(F)cc2)sc(C(N)=O)c1C	none
O=C(Nc1ccc2nc3n(c(=O)c2c1)CCCCC3)c1cc([N+](=O)[O-])ccc1F	none
CC(=O)Nc1ccc(NC(=S)NC(=O)c2ccccc2[N+](=O)[O-])cc1	GPR151 ag 6.4 | GPR151 confirm inactive | GPR119 counter inactive
COc1ccc(-n2c(C)cc(/C=c3\sc4nc5ccccc5n4c3=O)c2C)cc1	none
O=C(Nc1c2c(nn1-c1ccc([N+](=O)[O-])cc1)CSC2)c1ccc(Br)o1	GPR151 ag 5.2 | GPR151 confirm inactive | GPR119 counter inactive
Cc1ccccc1Nc1nc(N)nc(COC(=O)c2cc(=O)c3ccccc3o2)n1	GPR151 ag 8.0 | GPR151 confirm inactive | GPR119 counter inactive
Nc1cccc(-c2cn3c(NC(=O)Cc4ccc(F)c(F)c4)cnc3cn2)c1	none
CCOC(=O)c1ccccc1NC(=O)n1ncc2cc(Cl)ccc21	none
CNC(=O)/C(=C/c1cccc([N+](=O)[O-])c1)NC(=O)c1ccc(C(C)(C)C)cc1	GPR151 ag 6.0 | GPR151 confirm inactive | GPR119 counter inactive
CCC(C)NC(=O)CCn1c(=O)[nH]c2cc(OC)c(OC)cc2c1=O (stereo not given)	none
O=C1N[C@H](Cc2ccc(O)cc2)C(=O)N2CCN(C(=O)c3ccc(C(F)(F)F)cc3)C[C@H]12	none
CCOC(=O)c1ccc(NCc2cc(Br)ccc2O)cc1	none
CCOc1ccc(/C(O)=C2/C(=O)C(=O)N(CCN3CCOCC3)C2c2ccc(Cl)cc2)cc1C (stereo not given)	none
CCCCOC(=O)C1=C(C)NC(=O)NC1c1cc2c(cc1Br)OCO2 (stereo not given)	GPR151 ag 5.1 | GPR151 confirm inactive | GPR119 counter inactive
CCOC(=O)c1nn(CCO)c2c1CN(Cc1cccc(Cl)c1)CC2	GPR151 ag 10.4 | GPR151 confirm inactive | GPR119 counter inactive
COc1cc(NC(=O)CSc2nnnn2C)cc(OC)c1	GPR151 ag 5.1 | GPR151 confirm inactive | GPR119 counter inactive
CCOc1cc2c3c(c1)C1(OCCO1)C(=O)N3C(C)(C)CC2C (stereo not given)	GPR151 ag 5.9 | GPR151 confirm inactive | GPR119 counter inactive
O=C(Nc1cc(F)ccc1F)C1CCCN(c2ncnc3c2nc2n3CCCCC2)C1 (stereo not given)	GPR151 ag 8.0 | GPR151 confirm inactive | GPR119 counter inactive
O=[N+]([O-])c1ccc(CN2CCC(N3CCCCCC3)CC2)cc1	none
CCOC(=O)c1csc2c1CCC(Br)(Br)C2=O	none
c1ccc(CCN2CCN(c3ccccc3)CC2)cc1	GPR151 ag 6.9 | GPR151 confirm inactive | GPR119 counter inactive
CCN(CC)c1ccc2cc(C(N)=O)c(=Nc3ccc(-c4nc5ccc(C)cc5s4)cc3)oc2c1	none
O=C(C[n+]1ccccc1)N/N=C/c1cccs1	GPR151 ag 6.1 | GPR151 confirm inactive | GPR119 counter inactive
CCCCOc1cccc(C(=O)Nc2ccc3c(c2)OCCO3)c1	none
COc1cccc(C(c2sc3nc(C)nn3c2O)N2CCC(C(N)=O)CC2)c1 (stereo not given)	none
COc1ccccc1NC(=O)C1c2ccccc2C(=O)N2CCc3ccccc3C12 (stereo not given)	none
CC(=O)C1=C(O)C(=O)N(CCN2CCOCC2)C1c1ccc([N+](=O)[O-])cc1 (stereo not given)	none
O=C(CSc1nnc(CNC(=O)c2ccccc2)o1)NCc1ccco1	GPR151 ag 7.8 | GPR151 confirm inactive | GPR119 counter inactive
CC(=O)N1CCOc2cc(S(=O)(=O)N3CCN(C)CC3)c(Cl)cc21	GPR151 ag 5.1 | GPR151 confirm inactive | GPR119 counter inactive
C=CCOC(=O)C1=C(C)NC(SCC(=O)Nc2c(C)cccc2C)=C(C#N)C1c1ccc(O)c(OC)c1 (stereo not given)	none
O=C1NC(=S)NC(=O)C1=Cc1ccc(N2Cc3ccccc3C2)cc1	none
CCOc1cc(/C=N\NC(=O)c2ccc(N)cc2)ccc1OCc1ccccc1	none
CCc1c(C)nc2cc(-c3ccc(OC)c(OC)c3)nn2c1NCCCn1ccnc1	GPR151 ag 6.3 | GPR151 confirm inactive | GPR119 counter inactive
CCn1c(CCNC(=O)C(C)(C)C)nc2ccccc21	GPR151 ag 6.7 | GPR151 confirm inactive | GPR119 counter inactive
Cn1c(=O)c2c(SCC(=O)Nc3nccs3)nc(-c3ccco3)nc2n(C)c1=O	none
O=C(O)/C=C/C(=O)N(Cc1ccccc1)Cc1ccccc1	GPR151 ag 5.3 | GPR151 confirm inactive | GPR119 counter inactive
O=C(O)c1ccc(/C=N/NC(=O)c2cc(-c3cccs3)[nH]n2)cc1	none
CSc1nc(C)c2c(n1)OC(CBr)C2 (stereo not given)	GPR151 ag 5.0 | GPR151 confirm inactive | GPR119 counter inactive
O=C(/C=C\Nc1ccc2c(c1)OCO2)c1cccc2ccccc12	none
CCCCOc1ccc(NC(=O)C(=O)NC(C)C)cc1	GPR151 ag 5.6 | GPR151 confirm inactive | GPR119 counter inactive
O=C(C1CCC1)N1CCc2cc(S(=O)(=O)N3CCCc4ccccc43)ccc21	GPR151 ag 6.5 | GPR151 confirm inactive | GPR119 counter inactive
Cc1ccc(S(=O)(=O)n2cc(-c3ccnc(N)c3)c3cc(Br)cnc32)cc1	GPR151 ag 7.6 (no result: FBW7 activator, TEAD-YAP inh, MITF primary) | GPR151 confirm inactive | GPR119 counter inactive
CCOP(=O)(OCC)c1nc(-c2cccc3ccccc23)oc1NCc1ccco1	GPR151 ag 5.3 | GPR151 confirm inactive | GPR119 counter inactive
CCOc1ccc(-n2c(C)c(C(C)=O)c3cc(OC(C)=O)ccc32)cc1	GPR151 ag 5.3 | GPR151 confirm inactive | GPR119 counter inactive
O=C(CNCc1ccccc1)Nc1ccc(N2CCCC2)cc1	none
Cc1cc(C(=O)OCC(=O)N2C(C)CCCC2C)ccc1[N+](=O)[O-] (stereo not given)	none
